# Hits are enriched below; roughly 2.9% of the tested compounds scored in any of these assays.
# CF NFkB inh: inhibitors of cystic fibrosis induced NF-kB. KKLEB NF-kB-GFP reporter, PAF-induced, GFP fluorescence overnight. 360,000 compounds, 0.86% hits. inhibition, % at 5 µM;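 active = at least 50% inhibition at 5 µM, scaled per plate between neutral and stimulator controls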;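 also: PAF is a Pseudomonas aeruginosa culture filtrate used as stimulus; plate controls were PAF-stimulated DMSO wells for no effect and unstimulated DMSO wells for full effect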
# HIF-2a inh: HIF-2a inhibition; inhibition, % at 18.8 µM; 360,000 compounds, 0.72% hits; AID 624352; 786-0 RCC cells HIF-2a reporter, luciferase luminescence, overnight;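 active = inhibition of the luminescence signal of 40% or more relative to plate controls, in a single-dose primary screen at 18.75 µM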
# KKLEB tox: reduces viability of KKLEB cystic fibrosis airway cells | KKLEB CF airway cells viability, ATPlite luminescence, overnight; active compounds read low; cells stimulated with P. aeruginosa culture filtrate | activity change (cytotoxicity), % at 5 µM | 360,000 compounds, 0.36% hits;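 active = corrected activity change at or below -50% at 5 µM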
# EBV LMP1 NFkB: Epstein-Barr LMP1 NF-kappaB reporter inhibition | LMP1-induced NF-kappaB luciferase reporter cells, luminescence | inhibition, % at 12.5 µM | 350,000 compounds, 0.69% hits; in the data active = inhibition above about 41%;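 also: 0% = neutral control wells and 100% = reference inhibitor control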
# Shn3 inh set2: reduces Shn3 3'UTR luciferase signal in osteoblasts; Clone20 osteoblast Shn3 3'UTR firefly luciferase, 24 h; inhibition, % at 12.5 µM; 360,000 compounds, 0.52% hits;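 active = mean inhibition of at least 75% with every replicate also reaching 75%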;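 also: 0% = median of neutral control wells and 100% = pilot-screen positive control compound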
# Peg3 prom inh: Peg3 promoter activity inhibition. 360,000 compounds, 1.7% hits. HeLa PEG-Prom luciferase reporter, luminescence, overnight. inhibition, % at 20 µM;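 active = inhibition of at least 50% at 20 µM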
# The depositor's hits bear a star; x = no result shown.
SMILES,CF NFkB inh,HIF-2a inh,KKLEB tox,EBV LMP1 NFkB,Shn3 inh set2,Peg3 prom inh
O=C1C(Nc2ccc(O)cc2)=C/C(=N/S(=O)(=O)c2cccs2)c2ccccc21,93*,40*,-65*,96*,100*,106*
Nc1ccn(C2OC(CO)C(O)C2O)c(=O)n1 (stereo unspecified),-39,9,11,x,67,40
COc1ccc(OC)c(N(CC(=O)NN=C2CCN(C)CC2)S(=O)(=O)c2ccccc2)c1,6,4,4,-3,-15,16
CN1CCN(CC(=O)Nc2nc3c(s2)CCCC3)CC1,-3,-8,1,-1,9,-3
O=C(Cc1ccc(-n2c(=O)c3sccc3n(CC(=O)Nc3ccccc3F)c2=O)cc1)NCc1ccco1,2,5,-4,69*,60,12
O=S(=O)(Nc1ccc(C(O)(C(F)(F)F)C(F)(F)F)cc1)c1ccc(Cl)c2nonc12,45,15,-27,x,-10,98*
CCn1c(/C=C/c2ccc(O)cc2)nc2ccccc2c1=O,8,-35,14,4,6,4
COc1ccc(Cl)cc1NC(=O)CN(C)C(=O)c1sccc1-c1ccccc1,16,7,-2,-2,10,24
CC(=O)NNC(=O)CCn1c2c(c3ccccc31)CCCC2,25,15,-8,9,2,2
Cc1cccc(CC(=O)NCC(=O)NCc2cc(=O)n(C)c(=O)n2C)c1,-4,6,5,-2,2,-11
COc1ccc(S(=O)(=O)Nc2ccccc2C(=O)Nc2nc(-c3ccc(F)cc3)cs2)cc1OC,52*,-16,-41,3,-1,32
O=C(CCS(=O)(=O)c1ccccc1)Nc1nc2ccc(F)cc2s1,46,-42,-26,-13,23,61*
N#C/C(=C\c1ccc(-c2ccc(F)cc2)o1)C(=O)Nc1nc(-c2cccs2)cs1,32,-6,-34,13,6,10
ON=C1c2cc(OCCN3CCCCC3)ccc2-c2ccc(OCCN3CCCCC3)cc21,-8,-33,-3,-56,-9,111*
CCOc1ccc(S(N)(=O)=O)cc1-c1nc2c(C(C)(C)C)nn(C)c2c(=O)[nH]1,-2,11,-7,-7,6,8
Cc1cc2nc(-c3ccc(SCC(=O)Nc4ccc(S(=O)(=O)N5CCCC5)cc4)nc3)[nH]c2cc1C,23,-194,-54*,-31,-31,-78
Oc1ccc(-c2n[nH]c(C(F)(F)F)c2-c2ccccc2)c(O)c1,6,12,-20,7,87*,12
O=C(O)CSc1nnc(NC(=O)c2ccc3c(c2)OCO3)s1,8,41*,-19,-22,31,39
Oc1cccc(C(O)CNCc2ccc(OCc3ccc(Cl)cc3Cl)cc2)c1 (stereo unspecified),-6,0,-16,-1,23,93*
O=C1C=CC(=O)N1c1ccc(O)cc1,12,-1,1,-4,6,110*
O=C1CSC(=S)N1c1cccnc1,16,11,-17,-14,27,22
COc1ccc(/C=N/n2c(=O)[nH]c3c([nH]c4ccc(C)cc43)c2=O)cc1CN1CCOCC1,-3,-4,-7,2,11,14
Cc1ccc(-c2csc3ncnc(SCC(N)=O)c23)cc1,23,11,6,4,-1,19
O=c1cc(Cl)nc2ccccn12,13,6,-13,71*,-11,-4
CCC1=NN(C(=O)c2cccc(Br)c2)C(O)(c2ccc(Br)cc2)C1 (stereo unspecified),62*,4,-54*,-26,47,25
Nn1c(SCC(=O)N2CCOCC2)nnc1-c1cccnc1,-8,4,1,7,-8,7
O=[N+]([O-])c1cc(F)c2cccnc2c1O,-14,1,8,1,-2,16
CC(=O)Nc1cccc(C(=O)/C=C/c2ccc(C)cc2)c1,36,-18,-8,4,-9,97*

# From PubChem BioAssay
